Assay results from PubChem BioAssay (Tox21).
Results filed as inconclusive are left out. Entries that show only a call come without a potency. Activity calls are given as the source filed them. Calls follow the shape of the dose curve; as a rule, active = well fitted cell-killing curve with a large enough effect in the repeat runs; inconclusive = weak or mixed curves; inactive = flat fitted curve, though single readings scatter.

Experiment: qHTS assay to identify small molecule antagonists of the TGF-beta/Smad signaling pathway - cell viability counter screen (AID 1346824); also: nearly all actives have a fitted effect of over 50% in size
Details: SBE-bla HEK293T viability, CellTiter-Glo luminescence; series mostly up to 76.8 µM
Description: U.S. Tox21 Program National Center for Advancing Translational Sciences [NCATS] NIH Chemical Genomics Center [NCGC] U.S. Environmental Protection Agency [EPA] National Institutes of Environmental Health Sciences [NIEHS] National Toxicology Program [NTP] U.S. Food and Drug Administration [FDA] Tox21 Assay Overview: Transforming growth factor beta (TGF-beta) superfamily consists of a large number of structurally related dimeric proteins that act as hormones or local mediators in regulating a wide range of biological functions. This superfamily includes TGF-betas themselves, the bone morphogenetic proteins (BMPs) and the activins. These ligands induce oligomerization of serine/threonine receptor kinases and phosphorylate the cytoplasmic signaling molecules of Smad protein family. CellSensor SBE-bla HEK 293T cell line (Life Technologies, Carlsbad, CA), responsive to TGF-beta was used to screen Tox21 10K compound library for identification of agonists/antagonists of the Smad signaling pathway. This cell line contains a beta-lactamase reporter gene under control of the Smad binding element (SBE) stably integrated into HEK 293T cells. Also cytotoxicity of the compounds was tested in parallel by measuring the cell viability using CellTiter-Glo assay system in the same wells.
Tox21 Assay Protocol Summary: SBE-bla HEK 293T cells were dispensed at 4,000/well in 5 uL of assay medium into black wall/clear-bottom 1536-well plates using a Multidrop Combi (ThermoFisher Scientific, Waltham, MA) dispenser. After the assay plates were incubated at 37 C and 5% CO2 for an overnight, 23 nL of compounds dissolved in DMSO, positive controls or DMSO only was transferred to the assay plate by a Pintool station (Kalypsys, San Diego, CA). Compound transfer was followed by the addition of 1 uL of 0.25 ng/mL TGF-beta1 or assay buffer using two separate tips of Flying Reagent Dispenser (FRD, Aurora Discovery, San Diego, CA). The assay plates were incubated at 37 C and 5% CO2 for 5 hr. One uL of LiveBLAzer B/G FRET substrate (Life Technologies) was added using a Flying Reagent Dispenser (FRD, Aurora Discovery, San Diego, CA) and the plates were incubated at room temperature for 2 hr. Fluorescence intensity (405 nm excitation, 460 nm and 530 nm emissions) was measured using an Envision plate reader (PerkinElmer, Shelton, CT). For cytotoxicity read, 4 uL of CellTiter-Glo reagent (Promega Corporation, Madison, WI) was added to each well of the assay plates using FRD. After 30 min incubation at room temperature, the luminescence intensity was measured using ViewLux plate reader (PerkinElmer).

| SMILES | Potency |
| --- | --- |
| c1cnc(N2CCN(Cc3ccc4c(c3)OCO4)CC2)nc1 | inactive |
| OCCOc1ccc(OCCO)cc1 | inactive |
| C=CCCCCCCCCC=O | inactive |
| NC(=O)COCCN1CCN(C(c2ccccc2)c2ccc(Cl)cc2)CC1 (stereo not given) | inactive |
| NS(=O)(=O)c1ccccc1Cl | inactive |
| Brc1c(NC2=NCCN2)ccc2nccnc12 | inactive |
| CC(C)c1cc2c(cc1S(=O)(=O)O)[C@@]1(C)CCC[C@@](C)(C(=O)O)[C@@H]1CC2 | inactive |
| CN(C(=O)c1c(O)c2ccccc2n(C)c1=O)c1ccccc1 | inactive |
| CC(C(=O)O)c1ccc(CC2CCCC2=O)cc1 (stereo not given) | inactive |
| CS(=O)(=O)O | inactive |
| COC(=O)NN | inactive |
| C=COCC1CCC(CO)CC1 (stereo not given) | inactive |
| CCCCOCCOCCOCc1cc2c(cc1CCC)OCO2 | inactive |
| CCN(Cc1ccncc1)C(=O)C(CO)c1ccccc1 (stereo not given) | inactive |
| N[C@H]1CN(c2c(F)cc3c(=O)c(C(=O)O)cn(C4C[C@H]4F)c3c2Cl)CC12CC2 (stereo not given in full) | inactive |
| CC(=O)c1ccccc1O | inactive |
| Cc1[nH]c(=O)c(C#N)cc1-c1ccc2nccn2c1 | inactive |
| C=C(C)CS(=O)(=O)O | inactive |
| C1CN(CCOCCN2CCOCC2)CCO1 | inactive |
| CC(C)NCC(O)c1ccc(NS(C)(=O)=O)cc1 (stereo not given) | inactive |

| SMILES | Potency |
| --- | --- |
| CC(=O)CC(C)C | inactive |
| O=C1CCCCCCCCCCCN1 | inactive |
| N=c1nc(N2CCCCC2)cc(N)n1O | inactive |
| CCCCC/C=C\CCC=O | inactive |
| CC(C)(c1ccc(O)cc1)c1ccc(O)cc1 | inactive |
| C[C@H]1C[C@@H](O)CC(C)(C)C1 | inactive |
| O=c1n(CCO)c(=O)n(CCO)c(=O)n1CCO | inactive |
| C=C1CC[C@H]2C[C@@H]1C2(C)C | inactive |
| C[N+](C)(C)CCCCCC[N+](C)(C)C | inactive |
| CCc1ccc(O)c(OC)c1 | inactive |
| Cc1cccc(C)c1NC(=O)C(C)N (stereo not given) | inactive |
| CCOC(=O)c1c(C)n(C)c2ccc(O)cc12 | inactive |
| CC(C)CCCC(C)N (stereo not given) | inactive |
| CC[N+](C)(C)c1cccc(O)c1 | inactive |
| O=C1NC(=O)[C@@]2(CCOc3ccc(F)cc32)N1 | inactive |
| CCOC(=O)Nc1ccc(NCc2ccc(F)cc2)nc1N | inactive |
| NC(=O)Nc1ccccc1 | inactive |
| C1OCOCO1 | inactive |
| CC/C=C\CC/C=C/CO | inactive |
| NC(=O)c1ccc(N)cc1 | inactive |
